Test results as given in PubChem BioAssay (NCATS).
Inconclusive results are not listed. The source made the active and inactive calls. Unless noted, calls follow the shape of the dose curve; as a rule, active = well fitted curve in the direction sought with a large enough effect; inconclusive = small, poorly fitted or top-dose-only effect, or another doubt; inactive = no such curve, though single readings can be large; an effect the other way counts as inactive or inconclusive.

Columns and labels:
[1] = target: Calcium and integrin-binding protein 1 (Homo sapiens) (UniProt Q99828); experiment: Primary qHTS for Identification of Calcium Integrin Binding Protein 1 (CIB1) Competitor (AID 1508620);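 also: GST tagged CIB1 binding a fluorescein labelled alphaIIb integrin peptide tracer; top concentration of the series differs between compounds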
Calcium and integrin-binding protein 1 (Homo sapiens), sequence (Q99828 whole entry, looked up): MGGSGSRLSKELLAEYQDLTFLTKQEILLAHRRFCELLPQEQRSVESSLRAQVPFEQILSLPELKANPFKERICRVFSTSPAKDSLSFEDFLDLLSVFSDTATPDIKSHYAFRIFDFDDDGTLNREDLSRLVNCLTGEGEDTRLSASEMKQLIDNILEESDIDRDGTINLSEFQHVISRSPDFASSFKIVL
In short: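 Fluorescence polarization competition: GST-tagged CIB1 (1 uM final) preincubated with compound 15 min at room temperature, then FITC-labelled alphaIIb peptide (100 nM final) added. After 15 min at room temperature, polarization read at Ex 480/Em 540.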

[2] = target: Calcium and integrin-binding protein 1 (Homo sapiens) (UniProt Q99828); experiment: Confirmatory qHTS for Identification of Calcium Integrin Binding Protein 1 (CIB1) Competitor (AID 1508617); also: nearly all actives have a fitted effect of over 65% in size
Description: Assay Provider: Ulhas P. Naik, PhD
Sidney Kimmel Medical College
Thomas Jefferson University, Philadelphia, PA
Primary function of platelets is to maintain hemostasis. At the site of vascular injury, platelets adhere to adhesive proteins such as collagen and von Willebrand factor. Adherent platelets are activated and generate soluble platelet agonists such as thrombin, ADP and thromboxane A2. Following exposure of circulating platelets to these agonists, results in platelet shape change, granule secretion and activation of platelet integrin alphaIIb-beta3. Ligand binding to activated integrin alphaIIb-beta3 triggers outside-in signaling, leading to platelet aggregation, stabilization of platelet plug, and clot retraction. Upon atherosclerotic plaque rupture also causes platelet plug formation, which underlies a number of cardiovascular diseases such as myocardial infraction and stroke. A number of anti-platelet drugs such as aspirin, clopidogrel, prasugrel, vorapaxar, and eptifibatide are currently available to prevent the thrombotic complications. However, these anti-platelet agents have several limitations including inherent variability in individual responses, developing resistance, and serious bleeding side effects. For these reasons they are not suitable for long-term protection. Based on the experiences with current anti-platelet drugs, it appears that the most useful therapeutic approach is to intersect the secondary responses such as integrin outside-in signaling or recruitment of platelets by TxA2 and secreted ADP. Compounds, which can largely preserve the primary hemostatic function of platelets but inhibit secondary response will be most desired therapeutic agents for treatment of cardiovascular disease.
CIB1 is a calcium integrin binding protein, which specifically interact with the alphaIIb subunit of integrin alphaIIb-beta3. Binding of CIB1 to alphaIIb regulates the outside-in signaling in platelets, which is needed for thrombus stabilization and thrombus growth. […] Therefore, we propose that discovery of a small molecule that can prevent the association of CIB1 and alphaIIb-beta3 will be a potential anti-platelet agent that can block the thrombus formation without undue effect on hemostasis.
To develop fluorescence polarization (FP) assay using fluorescently labeled alphaIIb peptide and CIB1 protein. Using FP assay characterize the binding affinity, competitive inhibition, and acceptable Z factor (0.5 to1) in order to perform the HTS to identify small molecule compound that can prevent CIB1 binding to platelet integrin alphaIIb-beta3. Active compounds were re-acquired and validated using confirmatory and counterscreens.
[1] Naik MU, Nigam A, Manrai P, et al. CIB1 deficiency results in impaired thrombosis: the potential role of CIB1 in outside-in signaling through integrin alpha IIb beta 3. J Thromb Haemost. 2009;7(11):1906-1914. doi:10.1111/j.1538-7836.2009.03581.
SEQUENCE No. (1, 2, 3, etc.); […] (e.g., Cells, Incubation, Reagent, etc.); VALUE and DESCRIPTION.
1; Reagent; 3 uL; Protein or buffer (4/3x)
2; Compound; 46 nL; Control inhibitor / compound library
3; Time; 15 min; Room temperature incubation
4; Reagent; 1 uL; Fluorescent labeled peptide (4x)
5; Time; 1000 rpm; Centrifuge
6; Time; 15 min; Room temperature incubation
7; Detection; Ex 480/ Em 540; ViewLux Fluorescence Read
NOTES (numbers refer to sequence above)
1; Protein Mixture: C1B1-GST (final concentrations of 1 uM). Buffer composition: 5 mM HEPES pH 7.4, 125 mM NaCl, 5 mM CaCl2, 0.01% Tween20.
2; Control Inhibitor: unlabeled peptide (final concentration range 17.4 nM to 572 uM). Compound Library final concentration range 18.3 nM to 114 uM.
3; Room temperature incubation.
4; Fluorescent Labeled Peptide: FITC-alphaIIb (final concentration of 100 nM). Sequence of alphaIIb peptide: Acetyl-[…]-FITC (purity is 95.83%).
6; Room temperature incubation.
[…]

[3] = Primary qHTS for small molecule stabilizers of the endoplasmic reticulum resident proteome: Secreted ER Calcium Modulated Protein (SERCaMP) assay (AID 1508630)
In short: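 GLuc-SERCaMP-expressing SH-SY5Y cells, pretreated 16 h with compound, are challenged with thapsigargin to empty ER calcium stores; after 4 h, coelenterazine is added directly to the medium and luminescence is imaged.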

[4] = Validation qHTS assay for inhibitors of Activation Induced Cytidine Deaminase (AID): UDG Counterscreen signal (AID 1347427)
In short: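 Counterscreen read of UDG activity (2 U/mL, 4/3x) in the FRET deamination format with AID (1 uM, 4/3x), DJC20/DJC23 substrates (250 nM, 4x), 4 h at room temperature. NaOH stop, fluorescence at 560 ex/665 em.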

[5] = target: Single-stranded DNA cytosine deaminase (Homo sapiens) (UniProt Q9GZX7); experiment: Validation qHTS assay for inhibitors of Activation Induced Cytidine Deaminase (AID): AID signal (AID 1347429)
Single-stranded DNA cytosine deaminase (Homo sapiens), sequence (Q9GZX7 whole entry, looked up): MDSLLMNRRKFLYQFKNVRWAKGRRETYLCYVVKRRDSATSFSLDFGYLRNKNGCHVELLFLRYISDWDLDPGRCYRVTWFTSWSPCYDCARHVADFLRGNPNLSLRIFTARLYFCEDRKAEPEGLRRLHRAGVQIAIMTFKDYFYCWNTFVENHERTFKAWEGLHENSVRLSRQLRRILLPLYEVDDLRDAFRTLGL
In short: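 Fluorescence at 540 nm excitation and 590 nm emission reports ssDNA cytosine deamination by AID, with UDG in the same well. Compound-treated reactions ran 4 hr at room temperature with DJC20/DJC23 substrate, followed by 30 min NaOH treatment.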

[6] = Primary qHTS for inhibitors of La Crosse Virus (LACV) - induced cell death in SH-SY5Y cells (AID 1508616);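 also: top concentration of the series differs between compounds; higher means more rescue of cells from virus-induced death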
In short: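 Protection against LACV-induced cell death is scored in SH-SY5Y cells exposed to compounds and virus (0.01 MOI) for 6 days. Data normalized to virus-infected DMSO wells and virus-free DMSO wells.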

[7] = target: Protein phosphatase 1D (Homo sapiens) (UniProt O15297); experiment: Rhodamine-PBP qHTS Assay for Modulators of WT P53-Induced Phosphatase 1 (WIP1) (AID 1347425)
Protein phosphatase 1D (Homo sapiens), sequence (O15297 whole entry, looked up): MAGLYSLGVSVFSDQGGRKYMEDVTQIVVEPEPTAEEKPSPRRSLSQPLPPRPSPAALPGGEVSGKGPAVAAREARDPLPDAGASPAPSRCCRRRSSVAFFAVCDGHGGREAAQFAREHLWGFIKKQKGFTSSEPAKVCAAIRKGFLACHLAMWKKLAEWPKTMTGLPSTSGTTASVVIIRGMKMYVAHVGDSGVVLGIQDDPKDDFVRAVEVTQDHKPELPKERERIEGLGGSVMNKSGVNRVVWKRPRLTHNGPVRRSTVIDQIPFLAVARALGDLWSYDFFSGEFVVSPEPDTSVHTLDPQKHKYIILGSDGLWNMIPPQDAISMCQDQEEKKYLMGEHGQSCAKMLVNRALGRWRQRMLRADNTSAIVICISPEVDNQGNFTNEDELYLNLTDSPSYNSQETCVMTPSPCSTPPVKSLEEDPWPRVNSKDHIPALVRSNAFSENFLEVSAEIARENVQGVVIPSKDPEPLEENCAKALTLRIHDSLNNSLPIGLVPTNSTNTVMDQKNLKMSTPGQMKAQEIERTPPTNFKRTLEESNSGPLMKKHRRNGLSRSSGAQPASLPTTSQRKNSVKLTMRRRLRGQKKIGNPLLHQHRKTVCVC
In short: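 WIP1 (5 nM final) was preincubated with compound for 1 hour at room temperature. It then dephosphorylated 10 uM VEPPL-pS-QETFS peptide in Tris-HCl pH 7.5 with 30 mM MgCl2. Released Pi was detected by 10 uM Rh-PBP fluorescence (ex 525/em 598 nm) read at 1-min intervals for 11 min, as delta f1 - f0.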

[8] = A High-Content qHTS Against Drug Library for the Identification of Small Molecules that Inhibit DYT1 Early Onset Primary Dystonia-Associated Cell Pathology (AID 1645839; calls by dose curve; also: series mostly up to about 46 µM)
In short: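 Flp-In T-REx 293 cells with tetracycline-inducible EGFP-delE hTOR1A (WT EGFP-hTOR1A as reference), 800 cells/well; compound added with tetracycline, 48 h at 37 C. Fixed, permeabilized cells imaged; %pathology (punctate TorsinA) primary, cell count counterscreen.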

[9] = target: Cytochrome P450 2D6 (Homo sapiens) (UniProt P10635); experiment: Cytochrome P450 family 2 subfamily D member 6 (CYP2D6) small molecule antagonists: luciferase biochemical (cell-free) qHTS assay (AID 1645840; active = well fitted curve in the direction sought with a large enough effect in the repeat runs; an effect the other way counts as inactive or inconclusive; also: series mostly up to about 57 µM; nearly all actives have a fitted effect of over 55% in size)
Cytochrome P450 2D6 (Homo sapiens), sequence (P10635 whole entry, looked up): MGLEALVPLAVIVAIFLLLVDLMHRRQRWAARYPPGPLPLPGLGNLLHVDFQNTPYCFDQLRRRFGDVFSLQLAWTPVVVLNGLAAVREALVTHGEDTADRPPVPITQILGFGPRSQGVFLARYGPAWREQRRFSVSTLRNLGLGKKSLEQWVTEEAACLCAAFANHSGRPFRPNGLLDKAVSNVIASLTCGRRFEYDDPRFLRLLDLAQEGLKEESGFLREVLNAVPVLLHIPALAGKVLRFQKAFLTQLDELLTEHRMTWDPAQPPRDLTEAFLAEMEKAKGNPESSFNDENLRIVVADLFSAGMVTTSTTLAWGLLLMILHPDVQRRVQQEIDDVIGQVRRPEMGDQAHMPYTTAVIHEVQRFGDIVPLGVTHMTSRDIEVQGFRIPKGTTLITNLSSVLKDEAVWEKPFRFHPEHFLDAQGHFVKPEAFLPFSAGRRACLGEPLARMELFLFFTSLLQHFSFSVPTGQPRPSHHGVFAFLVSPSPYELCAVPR
In short: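 P450-Glo luminescent screen: recombinant CYP2D6 enzyme–proluciferin substrate mix preincubated with compound 10 min at room temperature, then NADPH regeneration added for 1 h at room temperature. Detection reagent added for 20 min; luciferin light read as relative luminescence units.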

Measured: Potency

NC(=O)c1ncn([C@@H]2O[C@H](CO)[C@@H](O)[C@@H]2O)c1N
inactive: [1]

NC(=O)c1ncn([C@@H]2O[C@H](CO)[C@@H](O)[C@@H]2O)c1O
inactive: [2] | [1] | [3]

CN[C@H](CC(C)C)C(=O)N[C@H]1C(=O)N[C@@H](CC(N)=O)C(=O)N[C@@H]2C(=O)N[C@H]3C(=O)N[C@H](C(=O)N[C@H](C(=O)O)c4cc(O)cc(O)c4-c4cc3ccc4O)[C@H](O)c3ccc(c(Cl)c3)Oc3cc2cc(c3O[C@@H]2O[C@H](CO)[C@@H](O)[C@H](O)[C@@H]2O[C@H]2C[C@](C)(N)[C@H](O)[C@H](C)O2)Oc2ccc(cc2Cl)[C@H]1O
inactive: [4] | [5] | [6] | [1]

O=C1c2cccc(O)c2C(=O)c2c(O)cc(CO)cc21
inactive: [2] | [3]

N[C@H]1CN(c2c(F)cc3c(=O)c(C(=O)O)cn(C4C[C@@H]4F)c3c2Cl)CC12CC2 (stereo not given in full)
inactive: [7] | [6] | [3] | [8] | [9]

CCn1c(=O)c2c(nc(C=Cc3ccc(OC)c(OC)c3)n2C)n(CC)c1=O
not listed: [2] | [4] | [5]
inactive: all other assays above

COC(=O)[C@H](CCCN=C(N)N)NS(=O)(=O)c1ccc(C)cc1
inactive: [1]

N#CC(=Cc1ccc(O)c(O)c1)C(=O)NCc1ccccc1
inactive: [1]

O=c1[nH]c(=O)n([C@H]2C[C@@H](O)[C@@H](CO)O2)cc1C=CBr
inactive: [4] | [5] | [6] | [1] | [3]

CN(C)CCN1C(=O)c2cccc3cc(N)cc(c23)C1=O
inactive: [2] | [3]
